{"source": "PubChem BioAssay AID743279", "about": "(National Center for Advancing Translational Sciences (NCATS), 2014)", "note": "The campaign covered roughly 360,000 compounds. About 17,000 (4.7%) were called active. Another 5% or so got no clear call; they are omitted. The sample holds actives, similar compounds and a random draw of the others, so the mix is not that of the screen. Unmarked numbers belong to inactive results. Cut-off read from the data, not from the text of the source: active = activity change below about -50%; inconclusive = mostly about -30% to -49%; inactive = weaker than that. % is set by controls: 0 for no effect and ±100 for the full control effect.", "data": [{"assay": "qHTS for Inhibitors of Inflammasome Signaling: IL-1-beta AlphaLISA Primary Screen", "settings": "THP-1 LPS/ATP IL-1B secretion, 16 h; at 57.5 µM, stronger effect = lower value", "how_it_was_run": "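Secreted IL-1B measured by AlphaLISA bead assay after 16 h compound exposure of THP-1 cells; compounds (final up to 57.5 uM) added 1 h before LPS (250 ng/mL) and ATP (1.25 mM) stimulation; lower signal means less secretion.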", "values": [{"smiles": "Cc1ccc(NC(=O)Cn2c(C)csc2=O)cc1", "activity change": "-15.7%"}, {"smiles": "COc1cc(S(=O)(=O)Nc2ncn[nH]2)ccc1Cl", "activity change": "8.42%"}, {"smiles": "Cc1ccc(N(Cc2cc(=O)[nH]c3ccccc23)C(=O)CCl)cc1", "activity change": "-99.5% (active)"}, {"smiles": "Cc1cc(NC(=O)COc2ccc([N+](=O)[O-])cc2)no1", "activity change": "-22.5%"}, {"smiles": "O=C(c1cc(C2CCCCN2S(=O)(=O)c2ccccc2)on1)N1CCOCC1", "note": "(centres undefined)", "activity change": "0%"}, {"smiles": "CC(=O)N(O)CCCCCNC(=O)CCC(=O)N(O)CCCCCNC(=O)CCC(=O)N(O)CCCCCNC(=O)CCC(=O)O", "activity change": "21.7%"}, {"smiles": "CN(C)C(=O)CCc1ccc2c3c([nH]c2c1)[C@]1(CCc2ccccc2)[C@@H](C(=O)N2CCCCC2)C[C@H](CC(=O)NCCC2=CCCCC2)C(=O)N1CC3", "activity change": "-14.8%"}, {"smiles": "CCOC(=O)C1(CCOc2ccccc2)CCN(Cc2cc(OC)c(O)cc2Cl)CC1", "activity change": "-22.4%"}, {"smiles": "Fc1ccc(-c2ccc(-c3nn4c(-c5ccco5)nnc4s3)o2)cc1", "activity change": "-8.52%"}, {"smiles": "CCCOC1CCCN(Cc2cn(C)nc2-c2ccccc2F)C1", "note": "(centres undefined)", "activity change": "-7.48%"}, {"smiles": "CC(=O)OC1CCC2C3CCC4=C(CC(F)C(=O)C4)C3CCC12C", "note": "(centres undefined)", "activity change": "5.77%"}, {"smiles": "O=C(O)CCn1cc(/C=C/C(=O)c2ccc(Cl)cc2)c(-c2cccc(Br)c2)n1", "activity change": "-96.6% (active)"}, {"smiles": "CCOC(=O)c1c(C(C#N)C#N)cc(C)nc1C", "activity change": "17.2%"}, {"smiles": "Cc1ccc(-c2nc(C)sc2CC(=O)OCC(=O)Nc2c(F)cccc2F)cc1", "activity change": "8.31%"}, {"smiles": "O=C(/C=C/c1ccc(Cl)cc1Cl)c1cccnc1", "activity change": "-59.5% (active)"}, {"smiles": "COCCCNC(=O)CNC(=S)N(Cc1cc(OC)c(OC)c(OC)c1)C1CCCC1", "activity change": "7.84%"}, {"smiles": "CCC1C/C(=C/c2cccs2)C(=O)/C(=C/c2cccs2)C1", "note": "(centres undefined)", "activity change": "-5.91%"}, {"smiles": "Cc1ccc(S(=O)(=O)N2CCC(C(=O)NCCC3=CCCCC3)CC2)cc1C", "activity change": "-2.64%"}, {"smiles": "COc1ccc(NS(=O)(=O)c2cc(C(=O)Nc3ccccc3C(=O)O)ccc2C)cc1", "activity change": "11.7%"}, {"smiles": "CN(C)CCN1CCN(c2cc(-c3cccc(Cl)c3)nc3ccnn23)CC1", "activity change": "6.44%"}, {"smiles": "Cc1ccccc1Nc1nc(-c2cccnc2)cs1", "activity change": "-83.1% (active)"}, {"smiles": "CNC(=O)C[C@H]1C(=O)N(c2ccc(OC)cc2)C[C@@H]1Cc1ccccc1", "activity change": "-12.1%"}, {"smiles": "Cn1cc(CCC(=O)NCc2ccc3c(c2)OCO3)c2ccccc21", "activity change": "0%"}, {"smiles": "COC(=O)c1ccc(NCC(=O)c2ccccc2)cc1", "activity change": "-20.4%"}, {"smiles": "CSc1nc(-c2ccccc2)nc(C(Cl)Cl)n1", "activity change": "-99.1% (active)"}, {"smiles": "COC(=O)c1ccc(CSc2nnc(N)s2)o1", "activity change": "-16.4%"}, {"smiles": "Cc1onc(C(=O)NCc2ccc(F)cc2)c1[N+](=O)[O-]", "activity change": "10%"}, {"smiles": "COc1ccc2c(c1)O/C(=C\\c1ccccc1O)C2=O", "activity change": "45.7%"}, {"smiles": "CCN1/C(=C/C(=S)Nc2ccccc2)Sc2ccccc21", "activity change": "-101% (active)"}, {"smiles": "COc1ccc(-c2nn(-c3ccccc3)cc2C(=O)Nc2nccs2)cc1OC", "activity change": "-52.5% (active)"}, {"smiles": "Cc1ccc(CNC(=O)Nc2nnc([C@H]3C[C@H](O)[C@@H](CO)O3)s2)cc1", "activity change": "3.84%"}, {"smiles": "COc1ccccc1OCC(=O)OCc1cc(-c2ccco2)on1", "activity change": "1.02%"}, {"smiles": "CCOC(=O)C1CCCN(C(=O)c2ccc(C)c(F)c2)CC1", "note": "(centres undefined)", "activity change": "13%"}, {"smiles": "CCOC(=O)N1CCC(N2Cc3cccc(C(=O)Nc4ccc(S(=O)(=O)N(CC)CC)cc4)c3C2=O)CC1", "activity change": "63.8%"}, {"smiles": "Nc1ncnc2c1ncn2[C@@H]1O[C@H](C(=O)N2CCSC2)[C@@H](O)[C@H]1O", "activity change": "3.32%"}, {"smiles": "CC(OC(=O)CCC(=O)c1ccccc1)C(=O)Nc1ccc(F)cc1", "note": "(centres undefined)", "activity change": "9.85%"}, {"smiles": "Cc1cccc(OP(=O)(Nc2c(C)n(C)n(-c3ccccc3)c2=O)Oc2cccc(C)c2)c1", "activity change": "-27.9%"}, {"smiles": "COc1cccc(NC(=O)C2(C)CCN2Cc2ccccc2Cl)c1", "note": "(centres undefined)", "activity change": "-11.6%"}, {"smiles": "Cn1cc([N+](=O)[O-])c(C(=O)Nc2ccc3c(c2)OCCO3)n1", "activity change": "-66.8% (active)"}, {"smiles": "CC(C)(C)NC(=O)Cn1c(SCC(=O)Nc2nccs2)nc2ccccc21", "activity change": "-11.3%"}, {"smiles": "COCCNC(=O)C1(C)CCCN(Cc2cccc(F)c2)C1", "note": "(centres undefined)", "activity change": "-12.6%"}, {"smiles": "CC(=O)Nc1ccc(NC(=O)COC(=O)c2ccccc2C(=O)c2ccccc2)cc1", "activity change": "-29.6%"}, {"smiles": "CCOC(=O)N1CCN(C(=O)CNC(=O)Cc2ccc(Cl)cc2)CC1", "activity change": "-0.466%"}, {"smiles": "O=C(Nc1ccccc1F)c1cc(S(=O)(=O)N2CCCCC2)cs1", "activity change": "6.67%"}, {"smiles": "O=S1(=O)C[C@@H](N2CCN(CCO)CC2)[C@H](COCc2ccccc2)N1", "activity change": "-19.7%"}, {"smiles": "CCc1ccc(C(CNc2nc(C(F)(F)F)nc3ccccc23)N(C)C)cc1", "note": "(centres undefined)", "activity change": "-104% (active)"}, {"smiles": "CC(=O)c1c(C)[nH]c(C(=O)COC(=O)CCOc2ccc(C)cc2)c1C", "activity change": "-89.1% (active)"}, {"smiles": "CC12CCC(=O)N1C(C(=O)Nc1ccc(F)c(F)c1F)CS2", "note": "(centres undefined)", "activity change": "6.07%"}, {"smiles": "Clc1ccc2nc(CSc3ccccc3)cn2c1", "activity change": "-87.1% (active)"}, {"smiles": "Cc1c(C(=O)Nc2ccccc2)sc2nc3n(c(=O)c12)CCCCC3", "activity change": "-7.47%"}, {"smiles": "CC1=C(C(=O)OCc2ccccc2)C(c2ccc(C(F)(F)F)cc2)NC(=O)N1CCCCCC(=O)O", "note": "(centres undefined)", "activity change": "5.05%"}, {"smiles": "CN(C)C(=S)N=c1ssc(=S)n1Cc1ccco1", "activity change": "1.33%"}, {"smiles": "CC[C@H]1CN2CCc3cc(OC)c(OC)cc3[C@@H]2C[C@@H]1C[C@H]1NCCc2cc(OC)c(OC)cc21", "activity change": "-106% (active)"}, {"smiles": "COc1ccc(CNC(=O)CN2C(=O)NC3(CCCc4sccc43)C2=O)cc1", "note": "(centres undefined)", "activity change": "8.42%"}, {"smiles": "O=C(NCCN1CCOCC1)C1CCN(S(=O)(=O)c2ccccc2)CC1", "activity change": "0.358%"}, {"smiles": "O=C(Cc1ccccc1)Nc1cccc(NC(=O)c2ccccc2)c1", "activity change": "-19.5%"}, {"smiles": "Cc1ccc(C(=O)NCCc2nnc(SCC(=O)Nc3cccc(C(=O)O)c3)n2C)cc1", "activity change": "3.07%"}, {"smiles": "CCn1nc(C(=O)NNC(=O)C2CSC3(C)CCC(=O)N23)c2ccccc2c1=O", "note": "(centres undefined)", "activity change": "4.8%"}, {"smiles": "CCCCCn1nnnc1C1c2ccccc2C(=O)N1Cc1ccco1", "note": "(centres undefined)", "activity change": "0%"}, {"smiles": "N#C/C(=C/c1ccc(N2CCOCC2)o1)C(=O)N1CCOCC1", "activity change": "-6.13%"}, {"smiles": "CCOc1cc2ccccc2cc1C(=O)Nc1ccccn1", "activity change": "9.73%"}, {"smiles": "Cc1ccc(N2C(=O)CC(N3CCSCC3)C2=O)c(C)c1", "note": "(centres undefined)", "activity change": "9.43%"}, {"smiles": "O=C(C[n+]1ccc2c(c1)nnn2-c1ccccc1)c1ccc(Cl)cc1", "activity change": "-56.5% (active)"}, {"smiles": "Cc1ccnc(NC(=O)c2ccoc2C)c1", "activity change": "-8.69%"}]}]}
